We go through 28 targets from the supplement of paper PMC10849652.

Of roughly 8,800 targets only a part is listed; those with a hit were picked by preference. About 0.5% of all pairs of compound and target were hits. Unmarked numbers belong to inactive results.

Chain of UniProt Q9BXW9 (Q9BXW9 whole entry, looked up): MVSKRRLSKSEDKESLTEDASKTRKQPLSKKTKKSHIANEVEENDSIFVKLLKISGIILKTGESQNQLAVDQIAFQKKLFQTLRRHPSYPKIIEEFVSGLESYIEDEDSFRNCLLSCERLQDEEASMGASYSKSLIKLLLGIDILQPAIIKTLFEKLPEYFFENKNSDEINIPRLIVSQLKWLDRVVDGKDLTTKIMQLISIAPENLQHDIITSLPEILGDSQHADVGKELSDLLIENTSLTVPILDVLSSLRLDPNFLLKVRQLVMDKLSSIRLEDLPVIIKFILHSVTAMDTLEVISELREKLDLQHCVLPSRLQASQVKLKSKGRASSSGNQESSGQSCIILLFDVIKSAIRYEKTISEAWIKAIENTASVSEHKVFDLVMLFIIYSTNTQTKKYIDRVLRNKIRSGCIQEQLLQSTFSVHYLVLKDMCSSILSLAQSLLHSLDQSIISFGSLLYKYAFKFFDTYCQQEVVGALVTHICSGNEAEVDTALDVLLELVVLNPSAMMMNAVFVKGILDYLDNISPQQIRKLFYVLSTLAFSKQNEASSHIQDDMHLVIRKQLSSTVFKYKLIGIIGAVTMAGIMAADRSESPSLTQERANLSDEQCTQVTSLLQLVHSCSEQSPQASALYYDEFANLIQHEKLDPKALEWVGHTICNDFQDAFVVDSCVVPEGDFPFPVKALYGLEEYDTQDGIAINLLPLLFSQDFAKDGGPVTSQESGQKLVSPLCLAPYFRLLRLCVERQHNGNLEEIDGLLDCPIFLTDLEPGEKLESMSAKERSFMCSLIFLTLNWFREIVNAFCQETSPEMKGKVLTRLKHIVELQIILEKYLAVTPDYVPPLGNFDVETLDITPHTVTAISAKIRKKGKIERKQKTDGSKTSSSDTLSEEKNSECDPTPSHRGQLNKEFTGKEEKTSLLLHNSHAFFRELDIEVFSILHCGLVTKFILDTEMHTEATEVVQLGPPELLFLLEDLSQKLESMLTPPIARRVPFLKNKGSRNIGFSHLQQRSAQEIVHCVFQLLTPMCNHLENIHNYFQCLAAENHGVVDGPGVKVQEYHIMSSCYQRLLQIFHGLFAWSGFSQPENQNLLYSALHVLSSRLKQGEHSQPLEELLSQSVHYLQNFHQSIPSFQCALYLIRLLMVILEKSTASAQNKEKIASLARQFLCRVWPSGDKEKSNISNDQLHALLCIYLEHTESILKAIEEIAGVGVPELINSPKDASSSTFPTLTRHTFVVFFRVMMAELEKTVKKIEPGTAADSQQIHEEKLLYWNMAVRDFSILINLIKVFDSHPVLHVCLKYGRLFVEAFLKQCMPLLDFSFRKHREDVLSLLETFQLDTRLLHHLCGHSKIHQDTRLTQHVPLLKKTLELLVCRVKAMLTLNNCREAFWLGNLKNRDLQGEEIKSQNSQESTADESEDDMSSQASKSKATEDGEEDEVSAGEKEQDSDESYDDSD
Chain of UniProt Q9UKR5 (Q9UKR5 whole entry, looked up): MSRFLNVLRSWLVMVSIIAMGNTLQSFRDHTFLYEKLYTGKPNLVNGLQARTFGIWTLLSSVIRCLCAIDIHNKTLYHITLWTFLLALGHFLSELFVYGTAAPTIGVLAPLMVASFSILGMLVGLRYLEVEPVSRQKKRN
Chain of UniProt Q9Y6B2 (Q9Y6B2 whole entry, looked up): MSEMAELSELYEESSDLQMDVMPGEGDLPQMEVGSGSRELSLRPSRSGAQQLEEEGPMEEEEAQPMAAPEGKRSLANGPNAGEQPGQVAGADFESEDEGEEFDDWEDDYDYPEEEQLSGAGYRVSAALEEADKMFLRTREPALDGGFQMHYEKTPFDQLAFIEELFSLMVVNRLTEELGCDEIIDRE
Chain of UniProt P35916 (P35916 whole entry, looked up): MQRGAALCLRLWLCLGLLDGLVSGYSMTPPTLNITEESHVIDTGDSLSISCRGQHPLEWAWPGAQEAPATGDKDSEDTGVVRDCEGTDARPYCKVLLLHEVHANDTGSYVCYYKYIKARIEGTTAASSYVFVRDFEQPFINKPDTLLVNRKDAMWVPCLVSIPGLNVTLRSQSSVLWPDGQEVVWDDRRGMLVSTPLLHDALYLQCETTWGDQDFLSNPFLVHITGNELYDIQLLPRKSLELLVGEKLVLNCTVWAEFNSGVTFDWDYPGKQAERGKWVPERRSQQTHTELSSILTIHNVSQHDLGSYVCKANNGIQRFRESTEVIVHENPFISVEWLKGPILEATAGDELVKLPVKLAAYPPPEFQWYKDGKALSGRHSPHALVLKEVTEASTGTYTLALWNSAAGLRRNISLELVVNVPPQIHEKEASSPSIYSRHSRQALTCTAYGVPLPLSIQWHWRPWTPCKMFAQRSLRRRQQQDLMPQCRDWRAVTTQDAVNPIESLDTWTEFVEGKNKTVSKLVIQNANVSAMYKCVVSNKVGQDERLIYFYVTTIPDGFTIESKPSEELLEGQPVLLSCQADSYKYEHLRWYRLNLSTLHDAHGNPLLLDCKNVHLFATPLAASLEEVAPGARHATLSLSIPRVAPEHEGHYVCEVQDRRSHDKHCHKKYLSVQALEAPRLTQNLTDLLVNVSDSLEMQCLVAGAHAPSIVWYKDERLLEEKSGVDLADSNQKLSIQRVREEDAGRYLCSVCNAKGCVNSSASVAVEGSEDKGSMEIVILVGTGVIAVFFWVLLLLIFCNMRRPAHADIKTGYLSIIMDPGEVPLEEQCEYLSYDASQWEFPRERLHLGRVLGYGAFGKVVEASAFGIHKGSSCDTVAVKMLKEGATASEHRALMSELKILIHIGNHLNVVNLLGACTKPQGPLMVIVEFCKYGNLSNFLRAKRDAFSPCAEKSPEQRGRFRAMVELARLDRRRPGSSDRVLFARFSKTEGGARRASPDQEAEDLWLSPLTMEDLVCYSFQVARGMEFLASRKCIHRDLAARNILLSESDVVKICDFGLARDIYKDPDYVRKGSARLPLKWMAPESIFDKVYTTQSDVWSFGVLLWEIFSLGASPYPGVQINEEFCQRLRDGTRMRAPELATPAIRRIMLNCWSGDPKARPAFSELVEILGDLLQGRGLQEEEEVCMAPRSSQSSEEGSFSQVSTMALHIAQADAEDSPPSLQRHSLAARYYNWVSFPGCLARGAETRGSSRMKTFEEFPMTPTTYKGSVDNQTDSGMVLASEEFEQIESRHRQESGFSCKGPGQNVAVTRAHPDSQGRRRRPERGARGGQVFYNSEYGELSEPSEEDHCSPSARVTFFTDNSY
Chain of UniProt P37268 (P37268 whole entry, looked up): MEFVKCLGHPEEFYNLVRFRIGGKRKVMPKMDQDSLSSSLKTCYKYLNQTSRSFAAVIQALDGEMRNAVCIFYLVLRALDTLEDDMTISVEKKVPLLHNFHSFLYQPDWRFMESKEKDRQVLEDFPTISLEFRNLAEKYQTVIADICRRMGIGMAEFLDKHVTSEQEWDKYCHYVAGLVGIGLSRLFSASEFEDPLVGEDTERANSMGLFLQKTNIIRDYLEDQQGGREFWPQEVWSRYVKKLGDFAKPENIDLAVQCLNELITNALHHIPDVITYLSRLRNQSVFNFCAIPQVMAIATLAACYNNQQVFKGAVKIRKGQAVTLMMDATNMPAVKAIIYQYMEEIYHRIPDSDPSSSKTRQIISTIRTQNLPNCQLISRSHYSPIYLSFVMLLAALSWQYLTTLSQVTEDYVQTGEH
Chain of UniProt Q8TF64 (Q8TF64 whole entry, looked up): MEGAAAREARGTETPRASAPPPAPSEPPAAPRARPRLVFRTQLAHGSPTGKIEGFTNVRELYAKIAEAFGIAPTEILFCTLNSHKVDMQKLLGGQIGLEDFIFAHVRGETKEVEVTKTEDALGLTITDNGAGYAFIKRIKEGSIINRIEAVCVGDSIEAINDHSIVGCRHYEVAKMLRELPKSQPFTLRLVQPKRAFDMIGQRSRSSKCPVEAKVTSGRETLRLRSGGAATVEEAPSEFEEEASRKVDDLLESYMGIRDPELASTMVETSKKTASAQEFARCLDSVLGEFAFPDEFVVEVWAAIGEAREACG
Chain of UniProt Q9NZC3 (Q9NZC3 whole entry, looked up): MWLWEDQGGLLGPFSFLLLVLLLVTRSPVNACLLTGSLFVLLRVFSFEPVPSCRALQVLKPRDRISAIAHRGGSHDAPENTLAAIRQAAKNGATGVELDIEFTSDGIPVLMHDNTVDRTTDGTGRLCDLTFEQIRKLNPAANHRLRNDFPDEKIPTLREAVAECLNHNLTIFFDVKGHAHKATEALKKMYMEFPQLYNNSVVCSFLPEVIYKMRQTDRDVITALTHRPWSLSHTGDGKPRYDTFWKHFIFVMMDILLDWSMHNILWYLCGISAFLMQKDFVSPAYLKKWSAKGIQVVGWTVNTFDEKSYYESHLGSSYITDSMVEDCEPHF
Chain of UniProt P06733 (P06733 whole entry, looked up): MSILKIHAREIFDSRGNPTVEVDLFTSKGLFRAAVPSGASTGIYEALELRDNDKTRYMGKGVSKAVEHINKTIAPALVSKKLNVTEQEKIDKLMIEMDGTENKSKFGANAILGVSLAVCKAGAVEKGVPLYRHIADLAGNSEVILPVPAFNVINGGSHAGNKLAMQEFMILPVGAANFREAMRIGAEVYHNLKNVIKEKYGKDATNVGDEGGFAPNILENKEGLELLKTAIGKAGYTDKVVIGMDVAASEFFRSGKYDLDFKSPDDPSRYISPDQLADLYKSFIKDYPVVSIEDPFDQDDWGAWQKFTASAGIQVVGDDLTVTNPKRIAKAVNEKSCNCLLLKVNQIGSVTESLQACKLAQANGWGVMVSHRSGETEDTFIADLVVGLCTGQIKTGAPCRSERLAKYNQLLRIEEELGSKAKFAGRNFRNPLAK
Chain of UniProt O75477 (O75477 whole entry, looked up): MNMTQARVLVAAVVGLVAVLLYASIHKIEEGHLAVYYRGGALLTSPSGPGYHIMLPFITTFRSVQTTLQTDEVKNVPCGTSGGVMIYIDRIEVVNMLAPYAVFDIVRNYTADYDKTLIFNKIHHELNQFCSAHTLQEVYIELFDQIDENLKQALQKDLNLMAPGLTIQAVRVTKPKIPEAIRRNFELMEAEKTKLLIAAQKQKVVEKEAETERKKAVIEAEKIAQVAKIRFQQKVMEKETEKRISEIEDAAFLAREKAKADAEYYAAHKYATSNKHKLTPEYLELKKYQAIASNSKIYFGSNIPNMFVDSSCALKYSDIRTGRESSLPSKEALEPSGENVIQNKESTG

Compound in this experiment: c1cn2cc(-c3ccc4cn[nH]c4c3)nc(Nc3ccc(N4CCOCC4)cc3)c2n1 [entospletinib]
In words: log2 fold change, soluble protein after heating vs DMSO (PISA); higher = thermal stabilisation; K562 lysate, 10 uM; active = over 0.2 and 3.5 SD of the protein, either way, in both replicates (recomputed). An outline of the steps: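 Following dounce homogenisation of K562 pellets in PBS pH 7.4 with 1 mM MgCl2, crude extract at 1 mg/mL protein was incubated for 30 min with 10 μM compound. Aliquots were then heated for 3 min over 48°C-58°C and pooled, NP-40 was added to 0.5% at 4°C, and soluble protein was recovered as the supernatant at 21,000xg for 90 min. Channel-sum-equalised TMTpro 16plex LC-MS/MS quantified this protein. Each value, from duplicates, is a log-two fold change in thermal stability relative to solvent controls.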
FDFT1 (UniProt P37268): the log2 fold change was 0.06. With ERG28 (UniProt Q9UKR5), the log2 fold change was 0.009. For ERLIN1 (UniProt O75477) the value was 0.023; for GDE1 (UniProt Q9NZC3), -0.162. Consider GIPC3 (UniProt Q8TF64), for which the log2 fold change was -0.017. In the case of GART (UniProt C9JZG2) it was 0.037. For the target EPS8L2 (UniProt Q9H6S3), the log2 fold change was 0.33 (active). In the case of FASTKD2 (UniProt Q9NYY8) it was 0.013; in that of FTSJ1 isoform 2 (UniProt Q9UET6), 0.047; in that of FLT4 (UniProt P35916), 0.054. For FOXL2 (UniProt P58012) the value was -0.352; for EWSR1 (UniProt H7BY36), 0.016. For EID1 (UniProt Q9Y6B2) the value was -0.143; for GC isoform 3 (UniProt P02774), -0.053; for ENSA isoform 3 (UniProt O43768), -0.014. For the target ESRRA (UniProt P11474), the log2 fold change is -0.034. Consider FAT1 (UniProt Q14517), for which the log2 fold change is -0.034. In the case of FOXJ2 (UniProt Q9P0K8) it was 0.033; in that of ELF2 (UniProt Q15723), -0.03. For DYNC1I2 isoform 2 (UniProt Q13409) the value was 0.039.

For EHHADH (UniProt Q08426), the log2 fold change was -0.013. As for EXOC3 (UniProt O60645), the log2 fold change is -0.026. On to GBA2 (UniProt Q9HCG7), for which the log2 fold change is -0.102.

In the case of EEF1A1P5 (UniProt Q5VTE0), the log2 fold change is 0.033.

On to EPB41, A0A2R8Y783, for which the log2 fold change was 0.393. For ENO1 isoform 2 (UniProt P06733) the value was -0.05; for DST isoform 3 (UniProt Q03001), -0.004; for FANCD2 isoform 1 (UniProt Q9BXW9), -0.005.
